High-throughput results (PubChem)
RE007 growth inh: less growth of the S. pombe RE007 Vpr strain. 0.21% of 360,000 active. Potency, µM (highest dose often 92.2 µM), for inactives: top-dose activity change, negative = less growth, most hits filed as inhibitors. S. pombe RE007 Vpr strain, BacTiter-Glo ATP luminescence, 24 h; active = well fitted falling curve with a large enough effect; inconclusive = small, poorly fitted or top-dose-only effect; inactive = no such curve, though single readings can be large or run the other way; note: potency is the fitted concentration of half-maximal effect; nearly all actives have a fitted effect of over 50% in size
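Fission yeast strain RE007, carrying one chromosomally integrated HIV-1 vpr copy, was seeded at OD 0.01 in PMG+AL medium with 23 nL pinned compound. After 24 h at 30 °C and 99% humidity, viability was read by BacTiter-Glo luminescence.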
Sm TGR inh: inhibitors of Schistosoma mansoni thioredoxin glutathione reductase. 3% of 360,000 active. purified TGR, DTNB reduction, TNB absorbance 405 nm. Potency, µM (titrated, usually from 114 µM), without a hit: at the highest dose activity change, negative = inhibition, actives largely listed as inhibitors. Q962Y6; note: potency is the fitted concentration of half-maximal effect; nearly all actives have a fitted effect of over 60% in size
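Kinetic colorimetric format: TGR-catalysed, NADPH-driven DTNB reduction monitored via TNB absorbance. Enzyme dispensed at 20 nM; compound exposure 15 min at room temperature before reaction start.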
Tb PYK inh: T. brucei pyruvate kinase inhibition; TbPYK enzyme, Kinase-Glo Plus ATP luminescence, 45 min; Potency, µM (titrated, usually from 76.8 µM), without a hit: top-dose activity, negative = inhibition, actives largely listed as inhibitors; 0.12% of 410,000 active; AID 624173; note: potency is the fitted concentration of half-maximal effect; nearly all actives have a fitted effect of over 50% in size
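Luminescent Kinase-Glo Plus end-point after 45 min room-temperature reaction of T. brucei pyruvate kinase started with 130 uM ADP (final). Buffer TEA 50 mM pH 7.2 with KCl, MgCl2, BSA, Tween-20; titration-based qHTS with fitted concentration-effect curves.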
FMDV antiviral: foot and mouth disease virus antiviral activity; FMDV antiviral cell-based qHTS; Potency, µM (highest dose often 57.9 µM), for inactives: at the top dose activity change, negative = inhibition, actives largely listed as inhibitors; 1.2% of 410,000 active; AID 1159524; calls by dose curve; tested in HEK293T cells; note: read-out not given here; potency is the fitted concentration of half-maximal effect; nearly all actives have a fitted effect of over 45% in size
FBPA Giardia inh: Giardia lamblia aldolase inhibition; A8B2U2; purified Giardia FBPA; Potency, µM (top dose mostly 59.6 µM), for the others: top-dose activity, negative = inhibition, usual class: inhibitors; 0.71% of 290,000 active; AID 2451; note: potency is the fitted concentration of half-maximal effect; nearly all actives have a fitted effect of over 55% in size
Target sequence (A8B2U2 whole entry, looked up): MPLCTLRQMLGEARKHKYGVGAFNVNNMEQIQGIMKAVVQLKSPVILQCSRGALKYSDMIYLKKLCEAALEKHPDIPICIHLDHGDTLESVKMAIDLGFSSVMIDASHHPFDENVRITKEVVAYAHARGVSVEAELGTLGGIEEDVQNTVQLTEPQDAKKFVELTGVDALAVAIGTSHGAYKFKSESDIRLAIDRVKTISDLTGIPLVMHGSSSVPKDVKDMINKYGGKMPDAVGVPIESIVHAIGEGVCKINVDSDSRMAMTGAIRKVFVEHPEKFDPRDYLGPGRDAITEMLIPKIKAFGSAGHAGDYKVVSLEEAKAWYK
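40 nM FBPA preincubated 10 min at RT with compound (up to 57.5 uM final), then substrate plus GAPDH/TPI/NAD/arsenate coupling and diaphorase/resazurin added. Fluorescence read after 20 min at RT, 525/598 nm.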
HCMV antiviral: blocks human cytomegalovirus replication | activity change, negative = inhibition, % at 57.5 µM | HFF cells, HCMV-luciferase reporter, 72 h; active compounds read low | AID 1259415 | 4.5% of 410,000 active; in the data active = activity change below about -60%; inconclusive = no clear call, values can overlap the other calls; inactive = above about -39%
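Two-dose cell screen: HFF monolayers treated with compounds and infected with luciferase-expressing HCMV at 1 PFU/cell, 72 h at 37C, then lysed for luciferase measurement.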
The depositor's hits bear a star; u = inconclusive; x = no result given; [ ] = dose if it differs, or a comment. A selection: hits, their analogues and other compounds. The true share with any hit is near 7.7%. Unless noted, calls come from the whole dose curve; as a rule, active = well fitted curve in the direction sought with a large enough effect; inconclusive = small, poorly fitted or top-dose-only effect, or another doubt; inactive = no such curve, though single readings can be large; an effect the other way counts as inactive or inconclusive. % is set by controls: 0 for no effect and ±100 for the full control effect.

SMILES	RE007 growth inh	Sm TGR inh	Tb PYK inh	FMDV antiviral	FBPA Giardia inh	HCMV antiviral
CCN(CC)S(=O)(=O)c1ccc(Cl)c(NC(=O)COC(=O)c2cccn2C)c1	-24%	9%	5%	13µM*	-2%	-38
O=C(CC1CCCC1)Nc1ccc(Cl)c(S(=O)(=O)N2CCOCC2)c1	5%	x	5%	32µM*	x	u
CC(/C=C/c1ccco1)=N/NC(=O)OC(C)(C)C	11%	40µM*	-14%	34%	-15%	27
CC1CC(C)CN(c2cc(N(C)CCO)c([N+](=O)[O-])c3nonc23)C1 (stereo unspecified)	-10%	-9%	-5%	0%	-1%	-15
CC(C)(C)C(=O)N1CCN(c2ccc(NC(=O)c3ccco3)cc2)CC1	-10%	11%	-5%	14%	x	20
Cc1ccc(NC(=O)CN(C)S(=O)(=O)c2ccc3c(c2)n(C)c(=O)c(=O)n3C)cc1F	x	-2%	13%	-5%	x	10
CC(NC(=O)/C(C#N)=C/c1ccc(Cl)c([N+](=O)[O-])c1)c1ccccc1 (stereo unspecified)	4%	u	-4%	32µM*	-15%	-100*
c1ccc2c(c1)ncn2-c1ncnc2sc3c(c12)CCCC3	12%	12%	1%	0%	x	-64*
CCCSc1oc(-c2cccs2)nc1S(=O)(=O)c1ccc(Cl)cc1	x	-2%	-6%	5%	x	-4
Cc1ccc(S(=O)(=O)Nc2cc3c(cc2N2CCOCC2)n(C)c(=O)c(=O)n3C)cc1	-10%	-5%	-4%	-6%	x	40
Cc1cc(C)c(S(=O)(=O)N[C@H]2CC[C@@]34CCCN3C(=O)CCC[C@H]4[C@H]2Cc2ccccc2)c(C)c1	x	x	x	x	x	-22
COc1ccc(CCN(C)c2ncnc3sccc23)cc1OC	1%	-6%	2%	28µM*	-13%	u
O=C(NC1CC1)c1ccc(Cn2c(SCc3ccccc3F)nc3cccnc32)cc1	x	4%	-1%	-4%	x	50
CN(CC(=O)Nc1ccccc1C(F)(F)F)C(=O)c1cc(Cl)nc2ccccc12	-6%	-3%	-3%	-17%	x	5
CC1CN(c2sc(S(C)(=O)=O)nc2S(=O)(=O)c2ccc(Cl)cc2)CC(C)O1 (stereo unspecified)	6%	14µM*	5%	6%	x	-29
COc1cccc(NC(=O)Nc2ccc3c(c2)nc(C)n3C)c1	-25%	23%	-8%	-40%	-2%	45
O=C(Nc1ccc(-c2nc3ccccc3s2)cc1)C1=COCCO1	-19%	5%	-8%	10µM*	6%	-21
Cc1cccc(-n2ncc3c2CCCC3NC(=O)C2=CC(=O)CC(C)(C)O2)c1C (stereo unspecified)	14%	-29%	-9%	u	2%	-68*
CC(=O)N1CCOc2ccc(S(=O)(=O)N3CCC(C(=O)Nc4cc(C)ccc4C)CC3)cc21	5%	-2%	1%	-17%	3%	-64*
c1ccc(-c2nc3nc4ccccc4nc3n2Cc2ccco2)cc1	-8%	10µM*	3%	23%	-14%	66
O=C(Nc1ccc(Cl)c(C(F)(F)F)c1)C(Cc1ccccc1)NS(=O)(=O)c1cccc2nsnc12 (stereo unspecified)	x	-3%	-9%	0%	x	-26
O=[N+]([O-])c1cccc(NC(=S)N2CCN(c3ccccn3)CC2)c1	-16%	-6%	-9%	-3%	x	-65*
CCOC(=O)C1CCCN(C(=O)Cn2c(=O)cc(C)c3c(C)nn(C)c32)C1 (stereo unspecified)	x	-7%	1%	u	x	-10
Cc1ccc(OCCOc2cccc(C=C3C(=O)NC(=O)NC3=O)c2)c(C)c1	-11%	u	-15%	14µM*	0%	153
CC(C)Sc1nc(-c2ccccc2)cc(=O)[nH]1	24%	-3%	-2%	-24%	-18%	20
SMILES	RE007 growth inh	Sm TGR inh	Tb PYK inh	FMDV antiviral	FBPA Giardia inh	HCMV antiviral
Oc1cccc(-c2nc(-c3cccs3)c(-c3cccs3)[nH]2)c1	x	u	0%	0%	x	33
COc1ccc(NS(=O)(=O)c2cccc3nonc23)c(OC)c1	-13%	18µM*	-2%	-9%	-18%	-22
CCN1CCCC1CNC(=O)c1cc(NC(C)=O)c(N(C)C)cc1OC (stereo unspecified)	-7%	-25%	-8%	20%	-7%	-68*
CC(=O)OC[C@@H]1O[C@H](C/C=N\O[C@@H](C)CN2CCCc3nc(C)c(C)cc32)C=C[C@@H]1OC(C)=O	x	x	x	x	1%[12.9 µM]	x
CC(C)=CCC/C(C)=C/CO/N=C1/[C@H]2O[C@@H]2[C@@H](O)[C@H]2[C@H]1CCn1c(=O)n(Cc3cc4c(cc3Cl)OCO4)c(=O)n12	x	x	x	x	3%[12.9 µM]	x
CCN1/C(=C/C=C/c2oc3ccc(-c4ccccc4)cc3[n+]2CC)Oc2ccc(-c3ccccc3)cc21	u	40µM*	-4%	8.9µM*	10%	-97*
CC(=O)Nc1ccc(S(=O)(=O)NCc2ccc(C)n2C)cc1	-6%	14µM*	-2%	8%	-8%	-17
COc1ccc(-c2nn(CC(=O)NCCc3ccccc3)c(=S)n2C)cc1	3%	-14%	6%	20%	8%	-96*
CC(=O)NC(C)c1cc(Cl)c2cccnc2c1O (stereo unspecified)	x	-10%	1%	-19%	x	-96*
CC1CCCN(C(=O)/C(=C/c2ccco2)NC(=O)c2ccccc2)C1 (stereo unspecified)	-3%	-27%	-16%	-4%	-5%	2
CCn1cc(C(=O)N(C)c2cc(C)ccc2OC)c2cc(OC)c(OC)cc2c1=O	-1%	-3%	5%	-20%	-5%	x
CCN(CC)CCOC(=O)c1ccc(NC(=O)Cn2ncc3c2-c2cc(C)ccc2OC3)cc1	x	7%	3%	-5%	x	-7
COc1ccc2c(CC(=O)Nc3ncc(C)s3)coc2c1	19%	3%	5%	14%	1%	-77*
O=C(NC1CCCCC1)c1ccc2c(c1)N(Cc1cccc(Cl)c1)C(=O)c1ccccc1S2(=O)=O	x	13%	0%	-9%	x	-29
CCCCS(=O)(=O)c1oc(-c2ccc(F)cc2)nc1S(=O)(=O)c1ccccc1	x	0%	7%	32µM*	x	-99*
C=CCOC(=O)N[C@@H](c1cccs1)C(C(C)=O)C(C)=O	x	x	x	x	3%	x
Cn1cc([N+](=O)[O-])c(C(=O)Nc2cc(Oc3cccnc3)cc([N+](=O)[O-])c2)n1	-7%	5%	3%	u	x	-106*
CS(=O)(=O)N1CCC2(CCCN(C(=O)Nc3cccc(C#N)c3)C2)CC1	x	x	-10%	-6%	-10%	x
COc1ccc(S(=O)(=O)N(C)c2ccc(C(=O)N3CCC(C(N)=O)CC3)cc2)cc1OC	3%	-33%	-2%	-13%	4%	-100*
COc1ccc(-c2nc3n(c(=O)c2C#N)CCCS3)cc1	23%	0%	2%	16%	8%	-18
